# Hits are enriched below; roughly 5.8% of the tested compounds scored in any of these assays.
# KB-3-1 cytotox: kills parental KB-3-1 adenocarcinoma cells; KB-3-1 viability, CellTiter-Glo ATP luminescence, 72 h; Potency, µM (top dose mostly 46.1 µM), hits mostly cytotoxic; 1.4% of 400,000 active; note: % is set by controls: 0 for no effect and ±100 for the full control effect; nearly all actives have a fitted effect of over 60% in size
#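 Luminescent ATP read-out (CellTiter-Glo) measures survival of drug-naive KB-3-1 cells after 72 h compound exposure at 37 °C. Titration series was screened from lowest to highest concentration, with DMSO vehicle plates as background controls.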
# KB-V1 cytotox: KB-V1 MDR subline cytotoxicity; 3.4% of 400,000 active; KB-V1 MDR cells viability, CellTiter-Glo, 72 h; Potency, µM (highest dose often 46.1 µM), hits mostly cytotoxic; note: % is set by controls: 0 for no effect and ±100 for the full control effect; nearly all actives have a fitted effect of over 60% in size
#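 In this primary screen, KB-V1 cells overexpressing P-gp are incubated with library compounds (lowest to highest concentration) for 72 h at 37 degrees C before a luminescent ATP viability read.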
# SW480 rerep: inducers of DNA re-replication in SW480 colon cancer cells; SW480 DNA re-replication, Hoechst DNA content imaging, 48 h; Potency, µM (doses to about 46.1 µM), for inactives: at the highest dose re-replication activation, most hits filed as activators; 1.8% of 340,000 active; AID 624297; note: % of control where 0% means no effect; nearly all actives have a fitted effect of over 55% in size
#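 Hoechst fluorescence of nuclei (405 nm excitation, 500-530 nm emission) measured by plate-scanning imager after 48 hr compound exposure at 37 C; re-replication scored as increased number of nuclei with elevated intensity.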
# MCF10A rereplic: DNA re-replication induction in MCF 10a cells; MCF 10A DNA re-replication, Hoechst nuclear intensity, 48 h; Potency, µM (doses to about 46.1 µM), without a hit: at the highest dose activity, positive = re-replication, hits mostly activators; 2.9% of 350,000 active; AID 624296; note: % of control where 0% means no effect; nearly all actives have a fitted effect of over 50% in size
# PINK1 modulator: modulators of PINK1 expression; 0.2% of 410,000 active; PINK1 immunofluorescence, high-content cytometry, 24 h; Potency, µM (top dose mostly 76.6 µM), for inactives: at the highest dose activation (PINK1 increase), actives largely listed as activators; AID 624263; active = well fitted activation curve with a large enough effect; inconclusive = small, poorly fitted or top-dose-only effect; cell line not stated here; note: % of control where 0% means no effect; nearly all actives have a fitted effect of over 65% in size
#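 PINK1 protein, normally rapidly degraded, was detected by immunofluorescence after 24 hour compound treatment of a stable cell line. Titration data (5 concentrations) came from laser-scanning cytometry, with CCCP-treated wells as controls.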
# ALOX12 inh: blocks human arachidonate 12S-lipoxygenase | P18054 | purified 12hLO, xylenol orange hydroperoxide absorbance | Potency, µM (series often up to 108 µM), for inactives: at the highest dose activity change, negative = inhibition, usual class: inhibitors | 1.1% of 580,000 active | AID 1671190; note: % is set by controls: 0 for no effect and ±100 for the full control effect
# Target sequence (P18054 whole entry, looked up): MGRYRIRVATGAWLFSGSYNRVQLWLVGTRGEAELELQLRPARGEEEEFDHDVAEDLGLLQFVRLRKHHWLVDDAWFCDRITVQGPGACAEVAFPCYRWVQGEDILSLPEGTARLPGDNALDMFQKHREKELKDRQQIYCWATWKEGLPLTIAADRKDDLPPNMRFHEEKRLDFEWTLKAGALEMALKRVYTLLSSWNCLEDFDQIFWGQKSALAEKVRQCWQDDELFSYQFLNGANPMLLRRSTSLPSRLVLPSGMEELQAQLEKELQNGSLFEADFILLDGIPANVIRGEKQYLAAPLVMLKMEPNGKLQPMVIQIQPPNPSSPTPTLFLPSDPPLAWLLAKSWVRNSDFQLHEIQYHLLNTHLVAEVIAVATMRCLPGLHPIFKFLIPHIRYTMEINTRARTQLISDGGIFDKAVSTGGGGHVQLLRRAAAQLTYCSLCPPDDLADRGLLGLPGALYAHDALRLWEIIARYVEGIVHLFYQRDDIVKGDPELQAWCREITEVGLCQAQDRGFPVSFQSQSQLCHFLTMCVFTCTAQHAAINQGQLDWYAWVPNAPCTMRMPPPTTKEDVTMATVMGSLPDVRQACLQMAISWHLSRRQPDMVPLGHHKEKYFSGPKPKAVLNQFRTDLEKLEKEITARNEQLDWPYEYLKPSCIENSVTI
#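 Purified human 12hLO (150 nM final) in 25 mM Hepes, 0.01% Triton X-100, pH 7.0 was preincubated 15 min at room temperature with compound. Then 40 uM arachidonic acid was added, 30 min. Hydroperoxide was read by Fe-XO absorbance ratio 573/405 nm.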
# Starred values were filed as active, the others as inactive; i = inactive; ? = inconclusive; . = no result given; ! = a repeat was not active; [ ] = remark or other dose. Unless noted, calls come from the whole dose curve; as a rule, active = well fitted curve in the direction sought with a large enough effect; inconclusive = small, poorly fitted or top-dose-only effect, or another doubt; inactive = no such curve, though single readings can be large; an effect the other way counts as inactive or inconclusive. Potency is the fitted concentration of half-maximal effect.
SMILES,KB-3-1 cytotox,KB-V1 cytotox,SW480 rerep,MCF10A rereplic,PINK1 modulator,ALOX12 inh
CC(=O)Nc1ccc(N2CCCCC2)c(C(=O)Nc2cccc(C)c2)c1,i,7.3µM*,4%,?,?,?
COC(=O)c1ccc(CN2C(=O)[C@@H]3C[C@@H](O)CN3C3(CN(Cc4cccc(OC)c4)C3)C2=O)cc1,.,.,.,.,.,-11%
C(=N\n1cnnc1)/c1cccc(Oc2ccccc2)c1,i,i,21%,730%[0.0737 µM],-2%,0%
CCCNC(=O)NC(=O)CSc1nc(NC2CC2)c2ccccc2n1,.,.,.,.,.,-17%
O=C(O)CSCc1ccc(Cl)cc1Cl,.,.,.,.,.,17%
Cc1ccc(-c2nn3c(C)nnc3s2)cc1NC(=O)c1ccc(-c2ccc(Cl)cc2Cl)o1,21µM*,?,18%,7.3µM*,?,-20%
Cc1cccc(C)c1Nc1c(-c2ccc(O)cc2)nc2sccn12,i,i,.,.,-1%,20µM*
Nc1c(C(=O)NC2CC2)c2nc3ccccc3nc2n1-c1ccc2c(c1)OCO2,i,i,?,2.9µM*,9%,0%
O=C(NCc1cccnc1)/C(=C\c1ccc(-c2ccc(Cl)c(Cl)c2)o1)S(=O)(=O)c1ccccc1,i,4.1µM*,?,6.5µM*,-1%,-25%
COc1cc(OC)c(C(=O)N2CCC(C(=O)c3ccc4c(c3)OCCO4)CC2)cc1OC,.,.,.,.,.,15%
O=[N+]([O-])c1cccc(CP(=O)(c2ccccc2)c2ccccc2)c1,i,21µM*,2%,12%,6%,-1%
CCOC(=O)c1cc(-c2ccc(C)cc2)n(CCC(=O)Nc2ccc(C(C)C)cc2)c1C,18µM*,?,.,.,2%,-12%
Cc1ccc(-c2cnc(SCC(=O)Nc3ccc(Cl)cc3)o2)cc1C,.,.,.,.,.,-21%
CCCSc1nnc(NC(=O)Nc2ccccc2)s1,?,21µM*,?,?,45µM*,3%
COc1cccc(-c2ccc3c(c2)N(Cc2cccc(F)c2)C(=O)C(C)S3)c1 (configuration not stated),i,i,.,.,-1%,1%
CCN(CC)C(=O)CNC(=O)c1nn(-c2ccc(OC)c(Cl)c2)c(=O)c2ccccc12,i,i,-4%,0%,0%,?
Cc1ccc(Cn2c(SCC(=O)NCc3ccccc3)nc3ccsc3c2=O)cc1,.,.,.,.,0%,-16%
O=C(CN1CCC(n2nnc3cc(F)ccc32)CC1)NC1CCCCC1,i,21µM*,0%,16%,-2%,0%
COC(=O)c1c(C)[nH]c(C(=O)/C=C/c2ccccc2)c1C,i,12µM*,-128%,-46%,2%,-16%
COc1ccc(S(=O)(=O)N(Cc2ccccc2)c2ccccc2C(=O)N2CCOCC2)cc1,?,13µM*,?,?,2%,-2%
COc1ccccc1CNC(=O)c1csc(NC2CC2)n1,.,.,.,.,.,-24%
COC(=O)C(NNc1ccc(F)cc1)(NC(=O)c1ccccc1)C(F)(F)F (configuration not stated),i,18µM*,-6%,0%,2%,?
CN(C=O)c1cc([N+](=O)[O-])ccc1OCc1ccccc1,i,18µM*,-1%,?,-4%,-10%
C/C(N)=C(/C#N)C(NC(=O)c1ccco1)(C(F)(F)F)C(F)(F)F,.,.,.,.,.,3%
CCOc1cc(-c2ccc(C)cc2)nc2ccc(C(=O)NCC(C)O)cc12 (configuration not stated),.,.,.,.,.,11%
COc1ccc(-n2ncc3c(N4CCN(Cc5ccccc5)CC4)ncnc32)cc1,?,13µM*,?,21µM*,-1%,-5%
Nc1ccc2nc(-c3ccccc3)c(-c3ccccc3)nc2c1,i,i,23µM*,21µM*,2%,-22%
Cc1cccc(N(CC(=O)N[C@H]2CC[C@H]2NC2CCCC2)S(C)(=O)=O)c1,.,.,.,.,.,1%
